Source: PubChem BioAssay
ELG1 DNA repair – blocks ELG1-dependent DNA repair in HEK293T cells | AID 504467 | Potency, µM (doses to about 46.1 µM), for inactives: at the highest dose activity change, negative = inhibition, hits mostly inhibitors | actives 2.3% (n = 330,000) | HEK293T ELG1-luciferase reporter, luminescence, 16 h; DNA damage induced by 5-fluorouridine; further: on the % scale 0 is the no-effect control and ±100 the full control effect; nearly all actives have a fitted effect of over 55% in size
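DMSO vehicle served as the neutral condition. Each well held 2,000 cells given 5-fluorouridine plus compound; after 16 hr at 37 °C/5% CO2, ONE-Glo was added and luciferase measured 30 min later.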
FLuc modulator – inhibits or activates purified firefly luciferase, miR-21 counter-screen. actives 6.9% (n = 360,000). P08659. purified FLuc, Km substrates, luminescence inhibition. AID 588342. Potency, µM (doses to about 57.5 µM), inactives show top-dose activity change, negative = inhibition, actives largely listed as inhibitors;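 further: plate controls were vehicle for no effect and reference inhibitor for full effect; nearly all actives have a fitted effect of over 55% in size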
Target sequence (P08659 whole entry, looked up): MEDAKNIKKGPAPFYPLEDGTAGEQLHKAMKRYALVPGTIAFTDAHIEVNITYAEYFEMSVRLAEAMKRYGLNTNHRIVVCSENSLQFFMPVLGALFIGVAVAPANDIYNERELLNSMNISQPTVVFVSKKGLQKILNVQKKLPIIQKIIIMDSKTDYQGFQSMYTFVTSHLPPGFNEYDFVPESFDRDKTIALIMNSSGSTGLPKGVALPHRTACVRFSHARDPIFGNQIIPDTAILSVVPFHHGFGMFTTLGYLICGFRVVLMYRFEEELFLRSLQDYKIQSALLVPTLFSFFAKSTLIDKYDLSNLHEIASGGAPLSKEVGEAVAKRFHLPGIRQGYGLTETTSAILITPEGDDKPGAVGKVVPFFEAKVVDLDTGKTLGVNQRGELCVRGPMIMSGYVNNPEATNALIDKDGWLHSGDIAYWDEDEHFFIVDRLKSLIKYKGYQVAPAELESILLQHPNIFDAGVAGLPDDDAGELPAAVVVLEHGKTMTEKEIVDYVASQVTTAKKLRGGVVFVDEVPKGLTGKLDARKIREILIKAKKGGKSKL
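Purified P. pyralis luciferase (10nM final) with 10uM D-luciferin and 10uM ATP (Km levels) in 50mM Tris acetate pH 7.5, 10mM Mg acetate, 0.01% Tween-20, 0.05% BSA; qHTS 6-point titration, ~60 µM downward; luminescence read.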
Rab9 promoter act – Rab9 promoter activation; Huh7 Rab9 promoter-luciferase reporter, luminescence, 24 h; Potency, µM (top dose mostly 9.22 µM), inactives show top-dose activation, negative = inhibition, most hits filed as activators; actives 2.8% (n = 320,000); AID 485297; further: % of control where 0% means no effect; nearly all actives have a fitted effect of over 60% in size
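Cell-based reporter: Huh7 stable for Rab9 promoter-driven luciferase, plated in reduced-serum medium with 10% FBS at 1500 cells/well, compound-treated 24 h at 37 °C, luminescence read after 10 min reagent.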
SMN2 splice enh – SMN2 splice variant enhancement. HEK293 SMN2-luciferase splicing reporter, luminescence, 30-36 h. Potency, µM (series often up to 46.1 µM), for inactives: at the top dose activity change, positive = activation, most hits filed as activators. actives 2.8% (n = 210,000); further: % of control where 0% means no effect; nearly all actives have a fitted effect of over 55% in size
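HEK293 cells carry an SMN2 […]–luciferase reporter in which exon 7 inclusion puts luciferase in frame. Cells were plated 10-12 h before compound addition, then incubated 30-36 h at 37C. ONE-Glo luminescence was read; sodium butyrate at 4.5 mM final served as control.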
ELG1 genotox – inducers of genotoxicity in HEK293T ELG1-luciferase cells; actives 1.3% (n = 330,000); Potency, µM (top dose mostly 46 µM), inactives show at the highest dose activity change, positive = activation, actives largely listed as activators; HEK293T ELG1-luciferase reporter, luminescence, 16 h; further: % of control where 0% means no effect; nearly all actives have a fitted effect of over 60% in size
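HEK293T cells expressing luciferase-tagged ELG1 were exposed to compound or DMSO vehicle for 16 hr at 37 °C and 5% CO2. Luciferase activity was then measured with ONE-Glo after 30 min at room temperature.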
NPC1 promoter act – activates the NPC1 promoter | Huh7 NPC1 promoter luciferase reporter, 24 h | Potency, µM (highest dose often 9.22 µM), for the others: at the top dose activation, actives largely listed as activators | actives 2.4% (n = 320,000); further: % of control where 0% means no effect; nearly all actives have a fitted effect of over 60% in size
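NPC1 promoter–luciferase Huh7 cells; 24 h compound; luminescence.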
Numbers without * were called inactive; ? = inconclusive; · = no result shown; [ ] = remark or other dose. Most compounds without a hit are left out; they make up all but 9.2% or so of the library. The call rests on the fitted dose curve; in most records, active means well fitted curve in the direction sought with a large enough effect; inconclusive means small, poorly fitted or top-dose-only effect, or another doubt; inactive means no such curve, though single readings can be large; an effect the other way counts as inactive or inconclusive. Potency means the concentration at half of the fitted maximal effect.

SMILES	ELG1 DNA repair	FLuc modulator	Rab9 promoter act	SMN2 splice enh	ELG1 genotox	NPC1 promoter act
Cc1ccc(C)c(NC(=O)c2ccc3ccccc3n2)c1	?	0.85µM*	2µM*	14µM*	?	4µM*
Oc1ccc(-c2nccc(-c3ccc(Cl)cc3Cl)n2)cc1	-4%	1%	-6%	-2%	4%	-1%
CCOC(=O)N1CCN(C(=O)c2ccc(Cn3c(=S)[nH]c4ccc(Br)cc4c3=O)cc2)CC1	7.3µM*	1%	-33%	·	-13%	-35%
Cc1cccc(NC(=O)c2ccc(OC3CSC3)cc2)c1	?	1.9µM*	4µM*	18µM*	10µM*	2.5µM*
COc1ccc(-c2coc3cc(OC)cc(O)c3c2=O)cc1	?	1.5µM*	1µM*	13µM*	?	0.63µM*
CC(=O)c1cccc(N/C=C\C(=O)c2ccc(C)cc2)c1	?	0.3µM*	0.79µM*	6.3µM*	2.6µM*	0.79µM*
CCOC(=O)c1cc(-c2ccccc2)n(CCCC(=O)Nc2cc(C)ccc2OC)c1C	·	3%	·	·	·	·
CC1(C2CC2)NC(=O)N(CC(=O)N2CCN(c3cccc(C(F)(F)F)c3)CC2)C1=O (stereo unspecified)	?	·	·	·	-12%	·
Cn1c(/C=C/c2cccc(Br)c2)nc2ccccc2c1=O	12%	15µM*	-5%[1.84 µM]	·	1%	28%
O=C(Nc1cccc(NC(=O)c2ccc(-c3ccc(Br)cc3)o2)c1)c1ccco1	9.2µM*	2.7µM*	19%	17%	-7%	19%
O=C(Nc1ccc(N2CCOCC2)cc1)c1cc(-c2ccncc2)nc2ccccc12	?	-10%	-3%	·	-8%	-4%
Cc1[nH]n(-c2ccccc2)c(=O)c1N=O	0%	?	-2%	-11%	-9%	0%
Cc1ccc(C)c(Cn2c(=O)n(-c3ccccc3)c(=O)c3c4c(sc32)CCCC4)c1	·	-3%	·	0%	·	·
Cc1cc(C)nc(Nc2nc3ccccc3[nH]2)n1	?	?	?	13µM*	?	?
CCC1CN(C(=O)Nc2cccc(OC)c2)c2ccccc2O1 (stereo unspecified)	·	-7%	·	·	·	·
COC(=O)c1c(-c2ccccc2)csc1NC(=O)c1c(-c2ccccc2)noc1C	?	2%	20%	?	-11%	0%
O=C(COc1ccc(Cl)cc1)Nc1cccc(-c2ccc(N3CCOCC3)nn2)c1	?	1.3µM*	1.6µM*	·	2.1µM*	3.2µM*
Cc1ccc(-c2cc(C(=O)Nc3ccc4c(c3)OCCO4)c3ccccc3n2)cc1	-4%	9.5µM*	19%	11µM*	9%	16%
Cc1cc(C(=O)Nc2cccc(-c3ccc(N4CCOCC4)nn3)c2)ccc1[N+](=O)[O-]	?	2.7µM*	?	·	0%	?
COc1ccc(-c2nc(CSCC(=O)NC3CCCC3)c(C)o2)cc1OC	15µM*	1%	-4%	·	-3%	-1%
Cc1cc(C(=O)CSc2nnnn2C)c(C)n1-c1ccc2c(c1)OCCO2	?	24µM*	2.5µM*	?	10µM*	3.2µM*
O=C(CC1CCCCC1)Nc1nc2ccccc2s1	?	?	1.6µM*	11µM*	?	1.8µM*
CS(=O)(=O)Nc1ccc(C2=NN(C(=O)c3cccc(F)c3)C(c3cccs3)C2)cc1 (stereo unspecified)	16µM*	-2%	7%	·	-5%	-4%
COc1cc(/C=C/c2ccc3cccc(O)c3n2)cc(Cl)c1OC	?	2.7µM*	0.71µM*	·	21µM*	0.63µM*
O=C(Oc1ccc(/C=N/NC(=O)c2ccccn2)cc1)c1cccc(Br)c1	?	-6%	3.5µM*	·	16µM*	4µM*
O=C(CSc1nnc(NC(=O)c2ccc3c(c2)OCO3)s1)NCc1ccco1	?	0.76µM*	0.71µM*	4µM*	?	1.1µM*
